# Several values for one entry are separate records, joined by “and”; a condition that tells them apart may be missing. Equal entries are not always repeated. Records with an inconclusive call do not appear. Activity calls are given as the source filed them. Calls follow the shape of the dose curve; as a rule, active = well fitted cell-killing curve with a large enough effect; inconclusive = small, poorly fitted or top-dose-only effect; inactive = flat fitted curve, though single readings scatter.
# Test: Cellular viability qHTS for adrenocortical cancer (ACC) cell line SW-13 (AID 1963989); also: nearly all actives have a fitted effect of over 65% in size;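 as to activity (max response): cells grown in serum-free medium with ITS supplement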
# Settings: SW-13 ACC cells viability, CellTiter-Glo, 48 h; activity (max response): hits give low values
# Text: PI: Naris Nilubol, MD Surgical Oncology Program, National Cancer Institute (NCI) National Institute of Health (NIH), Bethesda, Maryland Adrenocortical cancer (ACC) is a rare malignancy with poor survival outcomes and few treatment options. Currently, mitotane is the only FDA-approved therapy for ACC. Although adjuvant radiation therapy is rarely utilized, it has the potential to improve survival in select cases. Through a quantitative high-throughput drug screen (qHTS), we identified auranofin (AF), a thioredoxin reductase (TXNRD) inhibitor, as a promising candidate drug. This study aims to evaluate whether AF can enhance the efficacy of radiation therapy in the treatment of ACC. Two human ACC cell lines, SW-13 and NCI-H295R, were screened using the National Center for Advancing Translational Sciences (NCATS) Pharmaceutical Collection (NPC) and the Mechanism Interrogation PlatE (MIPE) library (~4,991 compounds). CellTiter-Glo (Cat # G7570, Promega, Madison, WI) was utilized to measure cell viability. Described herein are the results of the corresponding viability assay.
# PROTOCOL TABLE (as described by Inglese J, Shamu CE and Guy RK. 2007) SEQUENCE No. (e.g., 1, 2, 3, etc.); […] (e.g., Cells, Incubation, Reagent, etc.); VALUE; DESCRIPTION. 1; Cells; 5 uL; white, solid-bottom, 1536-well tissue-culture treated plates. 2; Time; overnight culture at 37C with 5% CO2. 3; Compounds and control; 23 nL; Kalypsis pin tool (Wako USA) equipped with a 1536-well pin head to transfer to the assay plates. 4; Time; 48 hours; 37C with 5% CO2. 5; Reagent; 4 uL; CellTiter-Glo luminescent substrate mix. 6; Time; 20 min at room temperature. 7; Detection; Luminescence; ViewLux plate reader NOTES (numbers refer to Sequence numbers above) 1. SW13 cells were harvested from a T175 flask and resuspended in ITS-supplemented DMEM serum-free medium at a concentration of 300 000 cells/mL. Then 5 uL of resuspended cells were dispensed into each well of white, solid-bottom, 1536-well tissue-culture-treated plates using a multidrop combi dispenser. The plates were covered with stainless steel gasket lids. 2-3. The plates were cultured overnight at 37C with 5% CO2. Twenty-three nL of compounds (eight selected concentrations from the NPC / MIPE) or positive control (10 mM stock of bortezomib) in DMSO was transferred to each well of the assay plate using a pin tool (Kalypsys, San Diego, CA, USA). The final concentration of the compounds in the 5 uL assay volume ranged from 0.5 nM to 46 uM. 4-6. After 48 hours of incubation at 37C and 5% CO2, 4 uL of CellTilter-Glo luminescent substrate mix (Promega, Madison, WI, USA) was added to each well. Then the plates were incubated for 20 minutes at room temperature. 7. After incubation, luminescence was measured using a ViewLux plate reader (PerkinElmer, Waltham, MA, USA) with a clear filter was used to measure the number of metabolically competent cells. To determine compound activity in the qHTS assay, the titration-response data for each sample was plotted and modeled by a four-parameter logistic fit yielding IC50 and efficacy (maximal response) values. […] REFERENCES: Inglese J, Shamu CE and Guy RK, Reporting data from high throughput screening of small molecule libraries, Nature Chemical Biology, 2007, 3(8): 438-441. doi.org/10.1038/nchembio0807-438.
# % is scaled to controls: 0 for no effect and ±100 for the full control effect; potency is read from the fitted curve at half-maximal effect.
Structure (SMILES),activity (max response),Potency
C[C@@H]1CC[C@H]2[C@@H](C)C(=O)O[C@@H]3O[C@@]4(C)CC[C@@H]1[C@]32OO4,-4.33% (inactive) and -19.2% (inactive),–
Cc1ncsc1CCCl,10.3% (inactive),–
COc1cc(CC#N)cc(OC)c1OC,12% (inactive),–
COc1ccc(C(c2ccc(OC)cc2)C(Cl)(Cl)Cl)cc1,–,28.2 µM (active)
Oc1cccc2cccnc12,-4.07% (inactive) and 11.1% (inactive),–
ClCCN1CCCC1,12.8% (inactive),–
Clc1cccc(N2CCNCC2)c1,2.07% (inactive),–
COc1ccc(OC)c(CC(C)N)c1 (stereo not given),-20.2% (inactive),–
O=C(O)C1=CCCN(CCOC(c2ccc(C(F)(F)F)cc2)c2ccc(C(F)(F)F)cc2)C1,-19.1% (inactive),–
CCOC(=O)c1ncn2c1CN(C)C(=O)c1c(I)cccc1-2,-2.47% (inactive),–
O=c1[nH]c2ccc(Cl)cc2c(N[C@@H]2CN3CCC2CC3)c1-c1nc2ccccc2[nH]1,–,3.55 µM (active)
CC(NC(C)(C)C)C(=O)c1cccc(Cl)c1 (stereo not given),8.14% (inactive) and 1.12% (inactive),–
O=c1[nH]c2cc(Cl)ccc2n1C1CCNCC1,8.8% (inactive),–
Oc1c(Br)cc(Br)cc1Br,8.39% (inactive),–
O=[N+]([O-])c1c(Cl)c(Cl)cc(Cl)c1Cl,-0.162% (inactive),–
COc1cccc([C@@]2(O)CCCC[C@@H]2CN(C)C)c1,2.96% (inactive),–
COc1cc(CC(C)N)c(OC)cc1Br (stereo not given),-4.97% (inactive),–
CSCC[C@@H](NC(=O)[C@@H](Cc1ccccc1)NC(=O)CNC(=O)CNC(=O)[C@@H](N)Cc1ccc(O)cc1)C(=O)O,3.41% (inactive),–
Cn1c(CCCC(=O)O)nc2cc(N(CCCl)CCCl)ccc21,2.81% (inactive) and -9.72% (inactive),–
CC(C)c1c(CN(C)C(C)Cc2ccccc2)n(C)n(-c2ccccc2)c1=O (stereo not given),5.24% (inactive),–

Structure (SMILES),activity (max response),Potency
CCCOC(=O)Cc1ccc(OCC(=O)N(CC)CC)c(OC)c1,10.7% (inactive),–
CC(C)(N)Cc1ccccc1Cl,5.36% (inactive),–
CC1OC(C)OC(C)O1 (stereo not given),14% (inactive),–
CC(Cc1ccccc1)NCc1ccccc1Cl (stereo not given),-8.69% (inactive),–
C=C(C)[C@H]1Cc2c(ccc3c2O[C@@H]2COc4cc(OC)c(OC)cc4[C@@H]2C3=O)O1,–,0.0116 µM (active)
Clc1ccccc1N1CCNCC1,-1.85% (inactive),–
CC(=O)OC1(c2ccccc2)CCN(CCc2ccccc2)CC1,-14.1% (inactive),–
O=[N+]([O-])c1c2ccccc2cc2ccccc12,8.46% (inactive),–
CCN(CC)CCc1c[nH]c2ccccc12,-11.9% (inactive),–
COP(=S)(OC)Oc1cc(Cl)c(Cl)cc1Cl,7.21% (inactive),–
O=C1CC[C@@]2(O)[C@H]3Cc4ccc(O)c5c4[C@@]2(CCN3CC2CC2)[C@H]1O5,9.15% (inactive) and -5.08% (inactive),–
CN1CCC(O)(c2ccc(F)cc2)C(C(=O)c2ccc(F)cc2)C1 (stereo not given),0.424% (inactive),–
O=c1[nH]c2ccccc2n1C1CCNCC1,4.94% (inactive),–
O=C1OC(c2ccc(O)c(S(=O)(=O)O)c2)(c2ccc(O)c(S(=O)(=O)O)c2)c2c(Br)c(Br)c(Br)c(Br)c21,4.14% (inactive),–
COc1ccc2c(c1OC)C(=O)O[C@H]2[C@@H]1c2cc3c(cc2CCN1C)OCO3,8.92% (inactive),–
CC[C@@H](CO)NC(=O)[C@@H]1C=C2c3cccc4[nH]cc(c34)C[C@H]2N(C)C1,-27.7% (inactive),–
C[C@]12CC[C@H]3[C@@H](CC[C@@]45O[C@H]4C(O)=C(C#N)C[C@]35C)[C@H]1CC[C@H]2O,-2% (inactive),–
CC1=C2[C@H]3OC(=O)[C@@H](C)[C@@H]3CC[C@@]2(C)C=CC1=O,-9.75% (inactive),–
NC1=NC(=O)C(c2ccccc2)O1 (stereo not given),8.75% (inactive),–
C=C(C)[C@@H]1CCC(C)=C[C@H]1c1c(O)cc(CCCCC)cc1O,–,31.6 µM (active)

# Reference: PubChem BioAssay (NCATS)
